# Data as given in the supplement of paper PMC11417369.
# ± gives the standard deviation of the averaged measurements. The full ranking holds about 25,000 sequences; the median of “ln(normalized median fluorescence intensity)” is about 8.9, and the highest 2% start at about 10. The full list was thinned out, with the highest values kept by preference.
# Tested on: PfAP2-LT AP2 domain (GST-tagged)
# Experiment: gcPBM binding intensity (ln(normalized median fluorescence intensity)); higher = stronger DNA binding
# Outline: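 The highest Masliner-normalised natural-log median intensity across replicate spots of either probe orientation is reported as binding intensity. GST-tagged P. falciparum DNA-binding domains expressed in E. coli were applied for 1 h to an Agilent 4 × 180k array of primer-extended double-stranded 36-bp intergenic genomic probes plus negative controls, and bound protein was detected with Alexa488 anti-GST antibody and scanned at 488 nm.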
row,Sequence,gcPBM binding intensity (ln)
1,AAAAAAAAAAAAAAAACACACACATATATATAATAT [CACACA_site9038],9.3 ± 0.41
2,TACAGATAAAAGTACACACACACACCGATATATATA [CACACA_site4675],10.12 ± 0.099
3,AGGCACACAAACATATGTACACATATATATATATAT [XGTACX_site4723],10.21 ± 0.078
4,TATATATATATATACACACACACACCGATATATATA [CACACA_site8813],10 ± 0.11
5,ATAATATTGTGGTATACACACCTTACAAAAAGGTAC [CACACA_site5582],8.96 ± 0.42
6,CAACATATATTAATATGTACATATATATAGATATAT [XGTACX_site4107],8.81 ± 0.44
7,AAAAAAAAAAAACACACACACACATTCAATATAAAA [CACACA_site40],9.76 ± 0.28
8,ATACAAAAGGGGAATACACACACATATATATATATA [CACACA_site8694],10.12 ± 0.021
9,ATATTTAGGAAAAATAGTACACATTTAAATAATAAT [XGTACX_site7989],8.68 ± 0.47
10,ACCCTATATGTAACTACACACCGCATATTGTTTACT [CACACA_site3071],9.46 ± 0.42
11,TAAAAGGAGACATATACACACATATATATATATATA [CACACA_site5539],10 ± 0.23
12,AACATAAGTAAGAATACATGCGGAAATTATATAGAA [TGCATGCA_site112],9.03 ± 0.38
13,ATATATATATATATATGTACATATATTCGATTATTA [XGTACX_site557],9.695 ± 0.035
14,TACACCCATAGACACACACACACGCATAAAAAAAAA [CACACA_site8428],9.95 ± 0.55
15,ATGTAATGAAACATTGCACACATATAATAATATAAT [CACACA_site8402],9.31 ± 0.35
16,AAAAAAAAAAAACATACACACATACATACAGATATA [CACACA_site4681],9.32 ± 0.36
17,AATTAGCTCAAAGGTTGTACAAATATATTTTAATGG [XGTACX_site2352],8.66 ± 0.48
18,AATTGTTCGATATATGCACACAGTTTTGTTATTTTT [CACACA_site1615],9.25 ± 0.34
19,TATAACACACAATGATGTACATTACATTATTTTTTA [XGTACX_site2076],8.79 ± 0.45

row,Sequence,gcPBM binding intensity (ln)
1,TATAAATAAAGACACACACACATATAAATAAATATA [CACACA_site7155],9.68 ± 0.26
2,TTTTAAGTTTTTGAATGTACGTAATTTGTAAATTCT [XGTACX_site2448],8.49 ± 0.47
3,ATTGTATAAAAATGTACATGCAATAAATTTAGTTCT [TGCATGCA_site675],8.77 ± 0.42
4,TTTTTTTAATGATATTGTACATTAATAAAAAATATG [XGTACX_site1719],8.12 ± 0.59
5,TATATTAAGAAACACACACACATATATATATATATA [CACACA_site1609],9.82 ± 0.23
6,TTTTGTTATTAGAGGGTGCTTATAATGAACTCCTAC,8.65 ± 0.49
7,GTAAGAAACGGACACACACACATATATATATATATA [CACACA_site4593],10.39 ± 0.05
8,CAAACACCCAAACACACACACACATACATACATACA [CACACA_site8044],9.98 ± 0.15
9,AATTAAATTATAAGCACACACATATATATATATATA [CACACA_site3351],9.81 ± 0.057
10,CACACGCACAGACACACACACACACGGATATAAATA [CACACA_site6301],10.2 ± 0.38
11,TATATATATATACCAACACACATACATATATATATA [CACACA_site8530],9.38 ± 0.14
12,TGATAATAAGCATACACACACACACCCAAAAAAAAA [CACACA_site721],10.2 ± 0.25
13,TAAACAGACATACATACACACATACATACAGACATA [CACACA_site6997],9.61 ± 0.37
14,TGCACCCACCAACACACACACAACTAAAAAATAATG [CACACA_site2566],9.71 ± 0.42
15,TTAATTAAGAAACACACACACATATATATATATATT [CACACA_site2290],9.79 ± 0.12
16,AGTATACAGATATATACACACATATATATATATATA [CACACA_site4323],9.935 ± 0.021
17,AGAAGCATACATCAAGCACACACACCCACACCCACA [CACACA_site8014],10 ± 0.37
18,TTATAATATTCATAAGGTACAGTTTATATATGTTAT [XGTACX_site8442],8.68 ± 0.4
19,TTTAGAGAAGTCAAGTGTACATATAAAATAATTCAC [XGTACX_site4997],8.65 ± 0.35

row,Sequence,gcPBM binding intensity (ln)
1,ATAGTATACAGACACACACACACACCGATATATATA [CACACA_site8511],10.1 ± 0.13
2,CACAAAAATAAACACACACACATATATATATATATA [CACACA_site4704],10.21 ± 0.057
3,TTGAAATATACGTAAGTAAATTTCATTTGGTTGTGT [XGTACX_negctrl_site600],8.77 ± 0.47
4,AATACACGCAGACACACACACAAAAAAAAAAAAAAA [CACACA_site6384],9.53 ± 0.61
5,TATAAACAGACGAAAACACACATATGTAAATATATA [CACACA_site4428],9.15 ± 0.44
6,TCTTTTTTTTTTTATTGTACAAGAAAAGGAAAAAAT [XGTACX_site3717],8.05 ± 0.31
7,ACAACACATATTCATCGTACATGTATTAGGAAGACA [XGTACX_site1859],9.04 ± 0.42
8,AATAATATATTTAGGGGTACATAATAATATATTTTA [XGTACX_site8366],8.66 ± 0.3
9,GCTATAAATACAGACGCACACATATACATACAGATA [CACACA_site5778],9.33 ± 0.42
10,TTAGGTTATAAATACACACACAAAAGAAAAAAAAAA [CACACA_site5625],9.23 ± 0.55
11,TATAATATAAGGATCACACACAAACACCCATATATA [CACACA_site4468],9.56 ± 0.18
12,CACTAAAAGAAACACACACACACACCCATATATATA [CACACA_site4151],10.2 ± 0.23
13,CATAAATACATACATACACACATATTTATATTTATA [CACACA_site7071],9.16 ± 0.4
14,AAACTTGACGAACACACACACACATATATAAAAAAA [CACACA_site6494],10.1 ± 0.4
15,AGCACCCACCAACACACACACACACCCACCCACCGA [CACACA_site368],10.22 ± 0.028
16,ATATCTATGTTTATCTCGAATAACTTAAAAAATTAT [CACACA_negctrl_site1131],8.45 ± 0.45
17,TATATATATATAATGTGTACACAAATATATATTATA [XGTACX_site8786],8.8 ± 0.37
18,TAACAAAAAGCACTTAGTACATATATATATATATAT [XGTACX_site1099],9.88 ± 0.44
19,TCAAAGCACACATACACACACATATAGATTTATATA [CACACA_site6272],9.73 ± 0.16
